Here are results for 13 compounds from PubChem BioAssay (NCI).

What all share (test): NCI-60 one-dose screen, 48 h (100 = growth as untreated, 0 = no growth, -100 = all killed)
What all share (conditions): 10 µM unless noted

Experiment [1] deals with NCI-H23 lung.
The subject of experiment [2] is NCI-H226 lung.
In experiment [3] the test system is NCI-H322M lung.
The subject of experiment [4] is HOP-62 NSCLC.
Experiment [5] deals with NCI-H460 lung.
The subject of experiment [6] is HOP-92 NSCLC.
Experiment [7] concerns NCI-H522 lung.
The test system of experiment [8] is A549/ATCC NSCLC.
Experiment [9] concerns 786-0 renal.
Experiment [10] deals with COLO 205 colon.

Compounds without any hit were thinned out: in the full panel of roughly 83,000, 20% have a hit.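 48-hour exposure, single concentration, 96-well plates; percent growth endpoint where 0 means no net growth. Active: below 10.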 Unmarked numbers belong to inactive results. The source made the active and inactive calls.

As to `CSc1nc(NCCO)c(C#N)c(-c2cccc(N)c2)n1`, the growth is 90.5% in experiment [1]; 92.8% in [2]; 97.6% in [3]; 83.7% in experiment [4]; 99.6% in experiment [5]; 95.7% in experiment [6]. The growth is 87.4% in experiment [7], 100% in experiment [8], 103% in [9] and 108% in experiment [10].
Turning to `COc1ccc(-c2c(C)noc2-c2ccc(O)cc2O)cc1`, the growth in experiment [1] is 81.4%; in [2] it was 101%; in [3], 94%; in experiment [4], 118%; in experiment [5], 54.3%; in experiment [6], 104%. Further, the growth is 69.5% in experiment [7], 75.3% in experiment [8], 97.9% in experiment [9] and 121% in experiment [10].
For `COc1cccc2c1C(=O)c1c(O)c3c(c(O)c1C2=O)C[C@@](O)(/C(C)=N/NC(=O)c1ccc(Cl)cc1)C[C@@H]3OC1CC(N)C(O)C(C)O1` (stereo not given in full), the growth in experiment [1] is -39.7% (active); in experiment [2], -39.4% (active); in experiment [3] it was -35.3% (active); in experiment [4], -17% (active); in experiment [5], -21.8% (active); in experiment [6], -6.16% (active). For the same compound, the growth in experiment [7] was -70.1% (active); in [8], -32.8% (active); in [9], -6.44% (active); in [10], -81.4% (active).
As for `CCN(CC)CCCNc1cccc2c(SCc3ccccc3)ccnc12`, the growth was 69.3% in experiment [1]; 89.8% in [2]; 41.6% in [3]; 94.8% in experiment [4]; 72% in [5]; 26.2% in experiment [6]. Moreover, the growth is 52% in experiment [7], 63.7% in [8], 72.7% in experiment [9] and 106% in experiment [10].
As for `CC/C=C\C[C@H](O)C/C=C1/C(=O)C=C[C@@H]1C/C=C\CCCC(=O)OC(C)C`, the growth was -40.1% (active) in [1]; -39% (active) in experiment [2]; -1.62% (active) in experiment [3]; -44.2% (active) in [4]; 0.788% (active) in experiment [5]; -0.165% (active) in experiment [6]. Also, the growth in experiment [7] is -54.2% (active); in experiment [8], -39.2% (active); in experiment [9], -50.8% (active); in [10], -73.8% (active).
On to `COc1ccc(/C=C2\CN(C(=O)CCN3CCC(=NO)CC3)C/C(=C\c3ccc(OC)cc3)C2=O)cc1`, for which the growth is -4.73% (active) in experiment [1]; 70% in [2]; 17.8% in experiment [3]; 44.8% in [4]; -34.5% (active) in experiment [5]; 89% in experiment [6]. Moreover, the growth in [7] is -29.7% (active); in experiment [8], 36.5%; in experiment [9] it was -10.3% (active); in [10], -23.7% (active).
As to `O=C1c2cc3c(cc2-c2c1c1cc(F)c(F)cc1c(=O)n2C[C@H](O)CO)OCO3`, the growth in experiment [1] was -30.4% (active); in experiment [2] it was -74.1% (active); in [3], -3.54% (active); in [4] it was -35.2% (active); in experiment [5], 1.39% (active); in experiment [6] it was 9.43% (active). Moreover, the growth is -3.34% (active) in experiment [7], -57.8% (active) in experiment [8], -20.8% (active) in [9] and -17.9% (active) in experiment [10].
For `O=C(N/N=C/c1ccc(O)cc1O)c1cccnc1`, the growth is 45.3% in experiment [1]; 70.5% in experiment [2]; 29.9% in experiment [3]; 43.2% in [4]; 10.9% in [5]; 56.4% in experiment [6]. The growth is -6.04% (active) in experiment [7], 46.4% in experiment [8], 37.9% in experiment [9] and 23.4% in [10].
On to `Oc1cccc(Nc2nccc(-c3ccc4ccccc4c3)n2)c1`, for which the growth in [1] is 33.2%; in experiment [2], 70.8%; in experiment [3] it was 46%; in experiment [4], 27.2%; in experiment [5], 16.1%; in experiment [6] it was 63.5%. Besides, the growth in [7] is 15.6%; in experiment [8], 30.7%; in [9], 30.1%; in experiment [10], 84.7%.
As for `Nc1c(C(=O)Nc2ccccc2Cl)sc2nc3c(cc12)CCCCCC3`, the growth is 72.4% in experiment [1]; 31% in experiment [2]; 49.2% in experiment [3]; 27% in [4]; 30.8% in experiment [5]; 39.4% in experiment [6]. Moreover, the growth was 58% in experiment [7], 29% in experiment [8], -55.3% (active) in [9] and 33.8% in experiment [10].
On to `CCOC(=O)/C=C/c1ccc(C(=O)OCC)[nH]1`, for which the growth is 72.3% in experiment [1]; 89% in experiment [2]; 57.4% in experiment [3]; 76.7% in [4]; 14.3% in [5]; 53.8% in [6]. Besides, the growth was 54.4% in experiment [7], 40.3% in experiment [8], 90.2% in experiment [9] and 16.2% in experiment [10].
In the case of `C[C@@H]1CCC2=C(CCC[C@]2(C)C(=O)O)[C@@]1(C)CCc1ccoc1`, the growth in [1] was 99.4%; in experiment [2], 85.7%; in experiment [3] it was 93.4%; in experiment [4] it was 96.5%; in experiment [5], 96.9%; in experiment [6], 85.1%. The growth in experiment [7] is 77%; in experiment [8] it was 75.8%; in [9], 112%; in [10] it was 112%.
For `COC(=O)[C@H](C(C)C)n1c(=O)c2cc(OC)c(OC)cc2c2cnc3[nH]ccc3c21`, the growth in [1] is 62.1%; in [2], 46.4%; in experiment [3], 48.5%; in [4], 45.8%; in experiment [5] it was 41.2%; in experiment [6], 13.7%. The growth in experiment [7] was 62.8%; in experiment [8], 40.7%; in experiment [9], 52.9%; in experiment [10], 57.5%.
